# Measured values reported in PubChem BioAssay (NCATS).
# Values joined by “and” are separate entries in the source; they are usually repeats but may differ in a detail not shown here. Equal entries are not always repeated. Records with an inconclusive call do not appear. Where a structure was tested more than once in an assay, its records may differ in their call. Active and inactive are the calls of the source. Calls come from the whole dose curve.
# Molecular target: Cytochrome P450 1A2 (Homo sapiens) (UniProt P05177)
# Sequence (P05177 whole entry, looked up): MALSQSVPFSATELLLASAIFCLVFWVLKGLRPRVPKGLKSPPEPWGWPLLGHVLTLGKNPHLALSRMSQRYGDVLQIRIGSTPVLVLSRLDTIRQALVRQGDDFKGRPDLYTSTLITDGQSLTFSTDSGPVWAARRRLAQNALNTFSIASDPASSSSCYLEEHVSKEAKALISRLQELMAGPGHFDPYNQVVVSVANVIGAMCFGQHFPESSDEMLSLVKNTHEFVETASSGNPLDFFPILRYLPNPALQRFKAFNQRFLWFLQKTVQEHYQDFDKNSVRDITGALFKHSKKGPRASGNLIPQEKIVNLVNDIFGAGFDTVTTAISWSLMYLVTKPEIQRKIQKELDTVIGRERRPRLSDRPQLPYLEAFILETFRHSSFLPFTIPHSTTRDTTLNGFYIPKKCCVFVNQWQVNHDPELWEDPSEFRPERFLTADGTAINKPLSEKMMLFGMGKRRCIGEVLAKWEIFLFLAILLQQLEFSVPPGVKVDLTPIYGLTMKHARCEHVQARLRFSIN
# Assay: p450-cyp1a2 (AID 410);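 for activity change, negative = inhibition: -100% = full effect of reference inhibitor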
# Details: recombinant CYP1A2, luciferin-ME demethylation, luminescence; series mostly up to 57 µM; activity change, negative = inhibition: at the top concentration
# Summary of the method: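 20nM CYP1A2 with 100uM Luciferin-ME (at Km) in 100mM KPO4; compound preincubated 10 min, NADPH regeneration added, 60 min at room temperature. Luciferin quantified by luminescence after detection reagent; normalized to 57 uM furafylline.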
# Potency is the fitted concentration of half-maximal effect.
Structure (SMILES),Potency,"activity change, negative = inhibition"
CC[N+](C)(CC)CCC[n+]1c(-c2ccccc2)c2cc(N)ccc2c2ccc(N)cc21,12.6 µM (active),
N[C@H](C(=O)O)c1ccc(C(=O)O)c(O)c1,,-0.8% (inactive)
O=C(O)Cc1cc2ccccc2nc1C(=O)O,,-19.6% (inactive)
NC[C@](O)(CS(=O)(=O)O)c1ccc(Cl)cc1,inactive and 31.6 µM (active),
CO[C@@]12C[C@@H](COC(=O)c3cncc(Br)c3)CN(C)[C@H]1Cc1cn(C)c3cccc2c13,5.01 µM (active) and 15.8 µM (active) and 39.8 µM (active),
COc1ccccc1NC(=O)Nc1nc(-c2cccnc2)nc2ccccc12,2.51 µM (active),
CC(C)SC(=N)N,,-17.7% (inactive)
O=C(O)COc1ccc(OCCNC[C@@H](O)COc2ccccc2)cc1,39.8 µM (active),
N[C@H](CCC(=O)NCC(=O)O)C(=O)O,,-17.4% (inactive)
CC1=C(\C=C/C(C)=C/C=C\C(C)=C\C(=O)O)C(C)(C)CCC1,inactive and 20 µM (active),
CCC(=O)O[C@H](CC(=O)O)C[N+](C)(C)C,,5.5% (inactive)
C[C@@](N)(C(=O)O)c1ccc(P(=O)(O)O)cc1,39.8 µM (active),
C[C@H](C[C@H](N)C(=O)O)C(=O)O,31.6 µM (active),
O=C(O)[C@H]1CCCNC1,inactive,
O=C(O)[C@H]1CN(CCCP(=O)(O)O)CCN1,inactive,
NCCC(=O)O,,-20.8% (inactive)
CCN(Cc1ccncc1)C(=O)[C@@H](CO)c1ccccc1,15.8 µM (active) and 10 µM (active),
N[C@@H](C(=O)O)c1ccc(P(=O)(O)O)cc1,20 µM (active),
